Assay outcomes: PubChem, several laboratories
Compounds with a hit are over-represented: about 2.9% of the library has one in this group of screens.
FAS-TE inh = blocks the thioesterase domain of human fatty acid synthase; P49327; recombinant FAS-TE, OMFH fluorogenic substrate, fluorescence endpoint; inhibition, % at 15 µM; 360,000 tested, 0.67% active;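 active means compounds whose normalised, plate-corrected inhibition of enzyme fluorescence in the single-dose primary screen is 50% or more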
proKLK7 act = proKLK7 (human) activation, primary screen. P49862. purified proKLK7, EDANS-DABCYL substrate fluorescence; 100% is mature enzyme control, 0% vehicle. activation, % at 7 µM. 370,000 tested, 0.9% active. AID 652039;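 active means activation above the mean of all tested compounds plus 3 SD, computed per campaign excluding outliers beyond control limits, cut at about 13% in these data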
Target sequence (P49862 whole entry, looked up): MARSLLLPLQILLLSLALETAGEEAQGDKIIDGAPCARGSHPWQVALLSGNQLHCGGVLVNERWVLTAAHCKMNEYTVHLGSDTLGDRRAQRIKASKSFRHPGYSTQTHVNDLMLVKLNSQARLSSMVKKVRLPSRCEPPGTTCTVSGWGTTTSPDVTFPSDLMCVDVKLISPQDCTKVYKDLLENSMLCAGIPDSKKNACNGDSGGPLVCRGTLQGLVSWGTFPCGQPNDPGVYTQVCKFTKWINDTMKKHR
FXN GAA850 act = activators of GAA850 frataxin (FXN) promoter. 360,000 tested, 0.56% active. HEK293 lucGAA850 FXN promoter luciferase reporter, 24 h; percent of 10 µM SAHA response. activation, % at 6 µM;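 active means activation above the average of all compounds screened plus 3 SD, cutoff fixed separately per campaign, cut at about 7.5% in these data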
SMARCA2 act = activators of SMARCA2 function; MG213 cells, MMTV-luciferase reporter, dexamethasone, overnight; activation, % at 9.1 µM; 370,000 tested, 1% active; in the data active means activation above about 7.8%
FAS-TE conf = FAS thioesterase (human) inhibition, confirmation; shares compounds with FAS-TE inh; recombinant FAS-TE, OMFH fluorogenic substrate, fluorescence; inhibition, % at 15 µM; 2,300 tested, 45% active; AID 624325;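 active means compounds inhibiting the enzyme by at least 50% at 15 µM in any one of the replicates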
Numbers stand for hits; n = inactive; x = not tested or not shown.

SMILES | FAS-TE inh | proKLK7 act | FXN GAA850 act | SMARCA2 act | FAS-TE conf
O=C1/C(=C/c2ccco2)CCc2ccccc21 | n | n | n | n | x
COc1ccc(S(=O)(=O)NCCC(=O)NCc2ccccc2)cc1 | n | n | n | n | x
O=C(NCCCc1ccccc1)c1ccc([N+](=O)[O-])cc1Cl | 84 | n | n | n | 88
CCOC(=O)c1c(C)[nH]c(N=Nc2ccc(C)cc2)c1C | n | n | n | n | x
O=C(NC1CCCC1)C1CCCN(C(=O)Nc2ccccc2)C1 (stereo unspecified) | n | n | n | n | x
CCOC(=O)N1CCN(Cc2cc(=O)oc3ccc4ccccc4c23)CC1 | n | n | n | n | x
O=C(COC(=O)c1cc([N+](=O)[O-])ccc1N1CCOCC1)Nc1ccccc1OC(F)F | 73.5 | n | n | n | 79.0
O=C(Nn1c(-c2ccc(Br)cc2)nc2ccccc2c1=O)c1ccc([N+](=O)[O-])cc1 | 65.4 | n | n | n | 44.9
CN(C(=S)NC(=O)c1ccc(Cl)cc1)C1CCCCC1 | n | n | n | n | x
Cc1cc(C(=O)NC(C)CCc2ccccc2)ccc1[N+](=O)[O-] (stereo unspecified) | 52.3 | n | n | n | n
O=C(C[C@H]1C[C@H](C(=O)N2CCOCC2)[C@@]2(CCC3CCCC3)c3[nH]c4ccc(Cl)cc4c3CCN2C1=O)NCCCn1ccnc1 | 54.6 | n | n | n | n
COc1ccc(C(=O)OC(C)C(=O)NC(C)CCc2ccccc2)cc1[N+](=O)[O-] (stereo unspecified) | 58.8 | n | n | n | 32.2
COc1ccc(C(C)(O)c2nc(-c3ccc(F)cc3OC)cs2)cc1 (stereo unspecified) | n | n | n | n | x
C=C(C)CSc1ncc(-c2cccc(C(F)(F)F)c2)cn1 | 58 | n | n | n | 36
COc1cc(NC(=O)CCC2CCCC2)cc(-n2cnnn2)c1 | 60.4 | n | n | n | n
CN(C(=O)c1ccc(NC(=O)Cc2ccc(NC(=O)C3CCCN(S(=O)(=O)c4cccc([N+](=O)[O-])c4)C3)cc2)cc1)C1CCCC1 (stereo unspecified) | 66 | n | n | n | n
Cc1ccc(Cn2c(SCC(=O)N3CC(=O)Nc4ccccc43)nc3ccccc3c2=O)cc1 | 52.7 | n | n | n | n
COCCNC(=O)CSc1ncnc2sc(-c3ccccc3)cc12 | n | n | n | n | x
Cc1ccc(NC(=O)/C(=C/C=C/c2ccccc2)NC(=O)c2ccccc2)cc1 | 62.9 | n | n | n | n
CC(=O)c1cccc(NC(=O)CCNC(=O)c2cccc(C)c2)c1 | n | n | n | n | x
COc1ccccc1C(C)NS(=O)(=O)c1ccc(Cl)nc1 (stereo unspecified) | n | n | n | n | x
COc1ccc(S(=O)(=O)N2CCC(CN3C(=O)c4cccc5cccc(c45)C3=O)CC2)cc1 | 63 | n | n | n | n
CN(C)S(=O)(=O)c1ccc(Nc2ccc(-c3ccc4c(c3)OCCO4)nn2)cc1 | n | n | n | n | x
CN1C(=S)SC(N2OC3C(=O)N(c4ccccc4)C(=O)C3C2c2ccc(Cl)cc2)C1(C)C (stereo unspecified) | 69.2 | n | n | n | n
Cc1ccc(-n2[nH]c(C)c(/C=N/Nc3ccc([N+](=O)[O-])cc3[N+](=O)[O-])c2=O)cc1 | 55.1 | n | n | n | 54.6
SMILES | FAS-TE inh | proKLK7 act | FXN GAA850 act | SMARCA2 act | FAS-TE conf
Cc1cc(Br)ccc1OCC(=O)NNC(=O)CCc1ccccc1 | n | n | n | n | x
O=c1c2sc(-c3ccccc3)cc2nc2n1CCCCC2 | n | n | n | n | x
CC(=O)N1CCN(c2ccccc2NC(=O)c2ccc(-c3cccc([N+](=O)[O-])c3)o2)CC1 | 66 | n | n | n | 42
CC1=CC2=NC(=O)/C(=C\c3cc(C)n(-c4ccccc4)c3C)C(=N)N2O1 | n | n | n | n | x
Cc1ccccc1S(=O)(=O)c1c(C)cc(C)n(CC(C)C)c1=O | n | n | n | n | x
COc1cccc(NC(=O)Nc2cc(C)on2)c1 | n | n | n | n | x
CN(Cc1ccccc1)C(=O)c1ccc(NC(=O)Cc2ccc(NC(=O)C3CCCN(S(=O)(=O)c4cccc([N+](=O)[O-])c4)C3)cc2)cc1 (stereo unspecified) | 59 | n | n | n | n
CCOC(=O)c1c(C)n(C)c2ccc(OC(=O)c3ccco3)cc12 | n | n | n | n | x
CC(C)C[C@H](NC(=O)c1nc[nH]c1C(=O)NC1CCN(C(=O)OC(C)(C)C)CC1)C(=O)OCc1ccccc1 | 58.2 | n | n | n | 61.4
O=C1NC(=Nc2ccc(O)cc2)S/C1=C/c1ccco1 | n | n | n | n | x
Cc1ccc(-c2nnc(NC3CCCCC3)c3ccccc23)cc1S(=O)(=O)N1CCN(C)CC1 | n | n | n | n | x
O=C(O)/C=C\c1cc2c(cc1[N+](=O)[O-])OCO2 | n | n | n | n | x
Cc1ccccc1C1=C/C(=C(\SS/C(C(=O)c2ccc(OCC(=O)O)c(Cl)c2Cl)=C2\C=C(c3ccccc3C)SS2)C(=O)c2ccc(OCC(=O)O)c(Cl)c2Cl)SS1 | 83.0 | n | n | n | 88.0
COc1ccc(N(CC(=O)N/N=C/c2cccc(OC)c2OC)S(=O)(=O)c2ccccc2)cc1 | n | n | n | n | x
O=C(COC(=O)c1cc([N+](=O)[O-])ccc1N1CCCC1)Nc1ccccc1OC(F)F | 56.1 | n | n | n | 43.4
COc1ccc2c(c1)C(=O)N1[C@H]3c4cc(Cl)ccc4OC[C@@H]3[C@H](c3ccccc3)[C@]1(C)C(=O)N2 | 64.3 | n | n | n | 45.0
CC(C)(C)OC(=O)N1CCC2(CC1)Oc1ccc(F)cc1C(=O)C21CC(c2ccccc2)=NO1 (stereo unspecified) | 58.7 | n | n | n | n
COc1cccc(CNC(=O)CSc2nnc3c(n2)[nH]c2ccc(F)cc23)c1 | n | n | n | n | x
COC(=O)c1ccc(NC(=O)c2nc(S(=O)(=O)Cc3cccc(C)c3)ncc2Cl)cc1 | 55.4 | n | n | n | n
